Consider eight compounds from PubChem BioAssay (Tox21).

SMILES strings stand for the structures. A number with no mark means an inactive call. Results filed as inconclusive are left out. Active and inactive are the calls of the source. Unless noted, calls come from the whole dose curve; as a rule, active = well fitted curve in the direction sought with a large enough effect in the repeat runs; inconclusive = weak or mixed curves; inactive = no such curve, though single readings can be large; an effect the other way counts as inactive or inconclusive.

Test [1] is described as follows: qHTS assay to identify small molecule antagonists of the estrogen receptor beta (ER-beta) signaling pathway - cell viability counter screen (AID 1259382). Note: nearly all actives have a fitted effect of over 55% in size. Note: potency is the fitted concentration of half-maximal effect. Summed up:
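CellTiter-Glo ATP luminescence measured after the LiveBLAzer read in the same wells; ER-beta-UAS-bla HEK293T cells, 16 hr compound treatment with 1nM 17-beta-estradiol agonist at 37C, 5% CO2.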
(In general: qHTS replaces the single test concentration by a dilution series.)

Test [2] is described as follows: qHTS assay to identify small molecule agonists or antagonists of the thyroid stimulating hormone receptor (TSHR) signaling pathway - wild type cell line counter screen (AID 1259384; calls by dose curve). Summed up: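 Wild-type Hek293 cells, 800/well, 18 h at 37C, then compound with Ro20-1724 for 30 min RT. cAMP by HTRF (cAMP-d2/anti-cAMP cryptate), 1 h RT, fluorescence read. 15 concentrations, triplicates.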

Test [3] has as its target Thyrotropin receptor (Homo sapiens) (UniProt P16473). Put plainly: qHTS assay to identify small molecule antagonists of the thyroid stimulating hormone receptor (TSHR) signaling pathway (AID 1259385; calls by dose curve; note: nearly all actives have a fitted effect of over 20% in size). A digest of the protocol: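 TSHR-HEK293 cells (800/well) plated 18 h, then compounds with Ro20-1724 and TSH at 1.5 ng/mL final, 30 min at room temperature. cAMP quantified by HTRF (cAMP-d2/anti-cAMP-cryptate, 1 h); 15 concentrations in triplicate.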

The nature of test [4]: qHTS assay to identify small molecule antagonists of the progesterone receptor (PR) signaling pathway - cell viability counter screen (AID 1346798). Note: nearly all actives have a fitted effect of over 50% in size. Note: potency is the fitted concentration of half-maximal effect. A digest of the protocol: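 Cytotoxicity read as CellTiter-Glo luminescence (30 min, room temperature) in the same wells as the beta-lactamase readout. HEK293T PR-UAS-bla cells in charcoal-stripped 2% FBS received compound and R5020, then 16 h at 37C, 5% CO2.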

The nature of test [5]: qHTS assay to identify small molecule antagonists of the TGF-beta/Smad signaling pathway - cell viability counter screen (AID 1346824). Note: nearly all actives have a fitted effect of over 50% in size. Summed up: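 SBE-bla HEK 293T cells, incubated overnight, then compound plus 0.25 ng/mL TGF-beta1 (stock added) for 5 hr at 37 C. Viability was read in the same wells by CellTiter-Glo luminescence after 30 min at room temperature.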
Test [6] is described as follows: qHTS assay to identify small molecule agonists of the TGF-beta/Smad signaling pathway - cell viability counter screen (AID 1346829). Note: top concentration of the series differs between compounds; nearly all actives have a fitted effect of over 45% in size. Summed up: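 Luminescence from CellTiter-Glo, read after a 30 min room-temperature incubation, gives cell viability of SBE-bla HEK 293T cells treated 5 hr with compounds at 37 C.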
Test [7] has as its target Thyrotropin-releasing hormone receptor (Homo sapiens) (UniProt P34981). Briefly: qHTS assay to identify small molecule agonists of the thyrotropin-releasing hormone receptor (TRHR) signaling pathway (AID 1346891; calls by dose curve; note: series mostly up to about 58 µM). Summed up:
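Agonist-mode intracellular calcium readout: kinetic fluorescence over 3 min at 1 s intervals after compound addition to TRHR-HEK293 cells (18 h seeded, 2 h dye-loaded at 37 C). Fifteen concentrations, triplicates.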

Test [8] in a line: Caspase-3/7 induction in HepG2 cells by small molecules, qHTS assay (AID 1346978). Note: nearly all actives have a fitted effect of over 15% in size. Note: potency is the fitted concentration of half-maximal effect. A digest of the protocol:
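Wild-type HepG2 cells, 2,000/well, settled 5 hr at 37 C and 5% CO2, then compound-treated for 17 hr; caspase-3/7 activity read by luminescent Caspase-Glo 3/7 after 30 min at room temperature.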

The nature of test [9]: Caspase-3/7 induction in CHO-K1 cells by small molecules, qHTS assay (AID 1346980). Note: nearly all actives have a fitted effect of over 15% in size. Note: potency is the fitted concentration of half-maximal effect. A digest of the protocol: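 Wild-type CHO-K1 cells exposed to compounds for 17hr at 37 C, 5% CO2. Caspase-3/7 activity then measured by Caspase-Glo 3/7 luminescence after 30min at room temperature.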
The nature of test [10]: qHTS assay to identify small molecule agonists of the TGF-beta/Smad signaling pathway (AID 1346859; active = well fitted activation curve with a large enough effect in the signal ratio in the repeat runs, not every such curve was filed as active; the % refers to the signal ratio; note: series mostly up to about 77 µM). A digest of the protocol: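 Fluorescence (ex 405 nm; em 460 and 530 nm) was read 2 h after LiveBLAzer FRET substrate at RT. The preceding compound treatment of overnight-plated SBE-bla HEK293T cells lasted 5 h at 37 C.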
Test [11] concerns the target Thyrotropin-releasing hormone receptor (Homo sapiens) (UniProt P34981). Briefly: qHTS assay to identify small molecule antagonists of the thyrotropin-releasing hormone receptor (TRHR) signaling pathway (AID 1346877; active = well fitted inhibition curve with a large enough effect in the repeat runs, not every such curve was filed as active; note: series mostly up to about 51 µM). A digest of the protocol:
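Calcium signal in dye-loaded TRHR/HEK293 cells; compounds added 5 min before TRH (1 nM final); fluorescence monitored 3 min at 1 s steps.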

Test [12] is described as follows: Human pregnane X receptor (PXR) small molecule agonists, qHTS cell viability counter screen (AID 1346977). Note: nearly all actives have a fitted effect of over 50% in size. Note: potency is the fitted concentration of half-maximal effect. A digest of the protocol:
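Same-well viability read: CellTiter-Fluor added after 23 hr compound exposure, fluorescence measured 1 hr later. Cells were PXR-Luc HepG2 seeded at 2,000/well in 5% charcoal-stripped FBS medium, rested 5 hr before dosing at 37 C.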

Test [13] is described as follows: Caspase-3/7 induction in CHO-K1 cells by small molecules, qHTS cell viability counter screen (AID 1346979). Note: nearly all actives have a fitted effect of over 35% in size. Note: potency is the fitted concentration of half-maximal effect. Summed up:
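Cytotoxicity counter screen: CellTiter-Fluor added to compound-treated wild-type CHO-K1 cells at 16 h (37C, 5% CO2), fluorescence measured 1 h later; same wells as caspase-3/7 measurement.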

Test [14] can be described thus: Caspase-3/7 induction in HepG2 cells by small molecules, qHTS cell viability counter screen (AID 1346981). Note: nearly all actives have a fitted effect of over 30% in size. Note: potency is the fitted concentration of half-maximal effect. Summed up:
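After a 5-hr attachment period at 37 C and 5% CO2, wild-type HepG2 cells received compounds in DMSO. Sixteen hours later CellTiter-Fluor was dispensed and the fluorescent signal quantified after a further hour.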

Test [15] is described as follows: qHTS assay to identify small molecule agonists of the estrogen receptor alpha (ER-alpha) signaling pathway in the presence of an antagonist - cell viability counter screen (AID 1259386).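 Note: series mostly up to about 92 µM; cells exposed to compounds for 22 h at 37 °C before the viability read; nearly all actives have a fitted effect of over 30% in size.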 Summed up: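 Using estrogen-depleted VM7Luc4E2 cells, the 15-concentration compound series was applied together with 10.0nM ICI-182,780 and incubated 22hr at 37C/5% CO2. Cell viability was then scored by CellTiter-Fluor.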

The target in test [16] is Progesterone receptor (Homo sapiens) (UniProt P06401). Put plainly: qHTS assay to identify small molecule agonists of the progesterone receptor (PR) signaling pathway (AID 1346784; calls by dose curve; note: nearly all actives have a fitted effect of over 30% in size). A digest of the protocol: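 Agonist qHTS: compounds pinned onto 3,000 PR-UAS-bla HEK 293T cells per well in charcoal-stripped serum medium, 16hr at 37C, then beta-lactamase activity measured by LiveBLAzer FRET fluorescence after 2 hours at room temperature.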
Sequence of Progesterone receptor (Homo sapiens) (P06401 whole entry, looked up): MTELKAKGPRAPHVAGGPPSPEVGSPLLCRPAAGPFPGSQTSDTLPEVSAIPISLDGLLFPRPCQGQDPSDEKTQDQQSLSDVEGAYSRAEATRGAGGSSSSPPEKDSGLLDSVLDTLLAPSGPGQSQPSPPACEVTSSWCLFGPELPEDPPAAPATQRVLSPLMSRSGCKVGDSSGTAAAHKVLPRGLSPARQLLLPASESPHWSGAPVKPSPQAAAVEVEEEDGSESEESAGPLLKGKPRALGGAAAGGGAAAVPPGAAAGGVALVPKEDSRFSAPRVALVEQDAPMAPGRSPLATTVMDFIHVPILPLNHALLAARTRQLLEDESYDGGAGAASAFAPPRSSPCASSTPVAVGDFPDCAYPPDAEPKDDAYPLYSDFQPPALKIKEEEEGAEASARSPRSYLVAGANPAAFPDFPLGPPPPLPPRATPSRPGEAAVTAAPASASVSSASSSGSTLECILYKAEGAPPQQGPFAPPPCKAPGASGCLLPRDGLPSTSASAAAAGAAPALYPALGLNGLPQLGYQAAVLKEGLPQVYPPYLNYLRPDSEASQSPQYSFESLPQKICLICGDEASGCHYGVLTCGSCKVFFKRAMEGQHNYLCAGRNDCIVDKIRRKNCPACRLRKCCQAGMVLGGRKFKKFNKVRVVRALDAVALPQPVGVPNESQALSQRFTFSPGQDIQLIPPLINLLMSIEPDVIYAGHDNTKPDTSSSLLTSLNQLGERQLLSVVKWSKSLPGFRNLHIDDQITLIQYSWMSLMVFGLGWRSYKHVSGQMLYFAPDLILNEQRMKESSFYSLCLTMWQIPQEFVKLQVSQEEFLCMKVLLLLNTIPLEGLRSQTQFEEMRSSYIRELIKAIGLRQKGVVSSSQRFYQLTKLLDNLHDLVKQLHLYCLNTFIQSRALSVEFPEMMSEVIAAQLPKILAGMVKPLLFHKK

A short description of test [17]: qHTS assay to identify small molecule agonists of the progesterone receptor (PR) signaling pathway - cell viability counter screen (AID 1346799; calls by dose curve; note: nearly all actives have a fitted effect of over 45% in size). A digest of the protocol:
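Cytotoxicity measured by CellTiter-Glo luminescence (30 min, RT) in the same wells as the PR beta-lactamase agonist read. Those HEK293T cells had 16 h compound treatment at 37 C in 2% charcoal-stripped FBS medium.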

Test [18] concerns the target Nuclear receptor subfamily 1 group I member 2 (Homo sapiens) (UniProt O75469). Put plainly: Human pregnane X receptor (PXR) small molecule agonists, qHTS assay (AID 1346982). Note: nearly all actives have a fitted effect of over 35% in size. Note: potency is the fitted concentration of half-maximal effect. Summed up:
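Tox21 qHTS; PXR-Luc HepG2; compounds pinned from DMSO; 24 hr, 37 C; ONE-Glo luciferase detection, 30 min room temperature.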

Test [19] concerns the target Progesterone receptor (Homo sapiens) (UniProt P06401). Briefly: qHTS assay to identify small molecule antagonists of the progesterone receptor (PR) signaling pathway (AID 1346795; active = well fitted inhibition curve with a large enough effect in the signal ratio in the repeat runs, not every such curve was filed as active; the % refers to the signal ratio; note: potency is the fitted concentration of half-maximal effect). Summed up: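 Antagonist mode with agonist R5020 at 1 nM final and 16 hr incubation at 37C. Reporter was beta-lactamase driven by UAS in HEK293T (PR-UAS-bla), 2% charcoal-stripped serum; signal from LiveBLAzer FRET substrate, 2 hr at room temperature.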

For test [20], the target named is Estrogen receptor (Homo sapiens) (UniProt P03372). Briefly: qHTS assay to identify small molecule agonists of the estrogen receptor alpha (ER-alpha) signaling pathway in the presence of an antagonist (AID 1259383; calls by dose curve; note: top concentration of the series differs between compounds; nearly all actives have a fitted effect of over 15% in size). A digest of the protocol:
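Luminescent ERE-luciferase reporter, VM7Luc4E2 cells (endogenous ER-alpha); 10.0nM ICI-182,780 final; 15-point compound titration; 22hr at 37C; ONE-Glo, 30min RT.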

Sequence of Thyrotropin receptor (Homo sapiens) (P16473 whole entry, looked up): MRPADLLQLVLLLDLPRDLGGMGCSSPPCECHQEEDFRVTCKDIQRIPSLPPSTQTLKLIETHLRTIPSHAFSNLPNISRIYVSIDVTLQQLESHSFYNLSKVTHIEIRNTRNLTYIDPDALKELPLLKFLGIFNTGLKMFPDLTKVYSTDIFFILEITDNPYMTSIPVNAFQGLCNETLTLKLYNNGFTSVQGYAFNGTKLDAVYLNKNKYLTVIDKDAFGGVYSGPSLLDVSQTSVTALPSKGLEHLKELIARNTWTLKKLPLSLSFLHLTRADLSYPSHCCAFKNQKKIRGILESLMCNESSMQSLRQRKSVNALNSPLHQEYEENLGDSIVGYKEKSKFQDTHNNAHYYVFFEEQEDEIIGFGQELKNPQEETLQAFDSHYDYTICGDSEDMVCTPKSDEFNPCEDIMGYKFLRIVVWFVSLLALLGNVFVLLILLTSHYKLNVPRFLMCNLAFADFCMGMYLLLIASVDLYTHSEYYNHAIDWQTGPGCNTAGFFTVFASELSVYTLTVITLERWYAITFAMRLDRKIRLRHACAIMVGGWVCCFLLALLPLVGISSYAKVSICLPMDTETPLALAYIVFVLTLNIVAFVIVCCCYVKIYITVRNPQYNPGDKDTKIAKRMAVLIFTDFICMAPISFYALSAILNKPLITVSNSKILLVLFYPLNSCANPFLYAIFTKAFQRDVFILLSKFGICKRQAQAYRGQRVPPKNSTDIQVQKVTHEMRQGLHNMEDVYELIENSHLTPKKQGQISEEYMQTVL
Sequence of Nuclear receptor subfamily 1 group I member 2 (Homo sapiens) (O75469 whole entry, looked up): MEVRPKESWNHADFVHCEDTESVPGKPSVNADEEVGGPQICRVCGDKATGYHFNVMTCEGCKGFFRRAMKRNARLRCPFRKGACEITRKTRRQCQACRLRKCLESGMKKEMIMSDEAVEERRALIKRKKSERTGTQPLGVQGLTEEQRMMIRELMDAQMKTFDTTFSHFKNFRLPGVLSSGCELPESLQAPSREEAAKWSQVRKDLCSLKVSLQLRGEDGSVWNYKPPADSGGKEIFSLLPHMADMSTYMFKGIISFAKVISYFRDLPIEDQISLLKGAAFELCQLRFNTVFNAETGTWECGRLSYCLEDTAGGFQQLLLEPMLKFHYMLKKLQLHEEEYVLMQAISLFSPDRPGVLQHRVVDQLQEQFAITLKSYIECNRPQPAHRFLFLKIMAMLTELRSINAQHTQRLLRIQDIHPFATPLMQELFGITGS
Sequence of Thyrotropin-releasing hormone receptor (Homo sapiens) (P34981 whole entry, looked up): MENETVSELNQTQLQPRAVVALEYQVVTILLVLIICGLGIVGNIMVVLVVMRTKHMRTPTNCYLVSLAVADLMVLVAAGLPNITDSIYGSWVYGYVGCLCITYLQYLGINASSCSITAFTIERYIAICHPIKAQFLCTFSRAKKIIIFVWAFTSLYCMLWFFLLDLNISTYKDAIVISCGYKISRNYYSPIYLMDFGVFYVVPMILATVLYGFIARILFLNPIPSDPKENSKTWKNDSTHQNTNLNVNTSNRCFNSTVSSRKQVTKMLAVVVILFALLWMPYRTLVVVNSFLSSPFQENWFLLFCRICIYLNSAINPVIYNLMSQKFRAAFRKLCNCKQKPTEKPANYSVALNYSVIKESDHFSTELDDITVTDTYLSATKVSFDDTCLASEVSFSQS
Sequence of Estrogen receptor (Homo sapiens) (P03372 whole entry, looked up): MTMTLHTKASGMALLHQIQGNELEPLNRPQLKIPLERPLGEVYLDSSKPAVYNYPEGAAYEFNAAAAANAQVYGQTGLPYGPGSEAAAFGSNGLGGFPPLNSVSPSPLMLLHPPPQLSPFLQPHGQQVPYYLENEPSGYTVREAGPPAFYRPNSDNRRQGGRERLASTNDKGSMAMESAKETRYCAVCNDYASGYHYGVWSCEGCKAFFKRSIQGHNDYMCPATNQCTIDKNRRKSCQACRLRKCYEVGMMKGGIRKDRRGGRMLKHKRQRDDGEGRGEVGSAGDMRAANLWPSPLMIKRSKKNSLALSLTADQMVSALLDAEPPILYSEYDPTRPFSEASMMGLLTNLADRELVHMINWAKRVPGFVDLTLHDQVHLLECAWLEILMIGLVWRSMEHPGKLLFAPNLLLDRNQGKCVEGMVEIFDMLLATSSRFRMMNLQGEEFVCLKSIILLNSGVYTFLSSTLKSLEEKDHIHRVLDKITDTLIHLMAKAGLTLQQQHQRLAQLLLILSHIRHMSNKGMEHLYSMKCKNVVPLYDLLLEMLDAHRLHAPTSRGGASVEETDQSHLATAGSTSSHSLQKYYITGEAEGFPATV

In the case of `Cc1c(Cl)c(=O)oc2cc(O)ccc12`, the Potency entry in [1], in test [2], in [3], in [4], in test [5] and in test [6] was “inactive” throughout. Besides, the Potency entry in test [7], in [8] and in test [9] was “inactive” each time.

`N#Cc1nc(Cl)c(Cl)c(Cl)c1Cl`: the Potency in [1] is 30.6 µM (active); in test [4] it was 24.3 µM (active); in test [12], 48.6 µM (active); in [13], 1.72 µM (active); in test [14], 43.3 µM (active). Moreover, the Potency result in [2], in [3], in test [5], in test [6], in test [11] and in [7] was “inactive” throughout. Also, in test [8], the Potency result is “inactive”. For the same compound, the compound was classed as inactive in [10].

Consider `Nc1cc([N+](=O)[O-])ccc1Cl`, for which the Potency entry in test [1], in test [2], in [3], in test [15], in test [4] and in test [17] was “inactive” each time. The Potency result in [5], in test [6], in test [12], in [8], in [13] and in test [9] was “inactive” throughout. The Potency result in test [14] is “inactive”. Further, the result in test [16] and in test [10] was inactive.

As to `CC(CC(C)(C)C)CC(C)(C)CC(C)(C)C` (stereo not given), the Potency entry in test [1], in [2], in [3], in [15], in [4] and in test [17] was “inactive” each time. Further, the Potency result in test [5], in test [6], in [11], in test [12], in [8] and in [13] was “inactive” throughout. Besides, the Potency entry in test [9], in test [14] and in [18] was “inactive” throughout. Moreover, in [10], the compound was classed as inactive.

As to `SC1CCCCC1`, the Potency entry in test [1], in test [2], in [3], in test [15], in test [4] and in test [17] was “inactive” each time. For the same compound, the Potency entry in [5], in [6], in test [11], in test [7], in [12] and in [8] was “inactive” throughout. The Potency result in [13], in [9] and in [18] was “inactive” throughout. For the same compound, the call in test [16] and in test [10] was inactive.

Regarding `CN1CC[C@H](c2c(O)cc(O)c3c(=O)cc(-c4ccccc4Cl)oc23)[C@H](O)C1`, the Potency entry in test [1], in [15], in test [5] and in test [6] was “inactive” throughout. Further, the Potency in test [12] is 0.0944 µM (active); in test [8] it was 0.237 µM (active); in [9] it was 0.266 µM (active); in test [14] it was 0.335 µM (active); in test [18], 0.106 µM (active).

Regarding `O=C1CCC/C=C\CCCCCCCCCC1`, the Potency result in [1], in test [2], in test [3], in test [15], in test [5] and in test [6] was “inactive” throughout. Further, the Potency result in test [11], in test [7], in test [8], in [13] and in test [9] was “inactive” throughout. Further, the call in [16] and in test [10] was inactive. Besides, the Potency in [19] was 48.6 µM (active); in [18], 30.6 µM (active).

As to `CCCCC/C=C\C=C\C(=O)OCC`, the Potency result in [20], in [2], in [3], in [15], in test [19] and in test [4] was “inactive” in each case. Also, the Potency entry in test [17], in [5], in test [6], in test [11], in test [9] and in [14] was “inactive” throughout. Also, the outcome in test [16] and in test [10] was inactive. The Potency in [13] and in [18] was 63.7 µM (active) throughout.
